Tests used:
Assay in all cases: DAPPL (digital affinity profiling via proximity ligation, sequencing); 10 mM Tris-HCl pH 7.5, 50 mM NaCl, 1 mM DTT, 4% glycerol, room temperature, 30 min; GST-TFs on glutathione beads, 16-mer random dsDNA library, 0.1% formaldehyde crosslink after washing; high values mean tight binding
FEV = target: T1, FEV (Homo sapiens, UniProt Q99581 1-238); settings: protein: recombinant; tags: N-terminal GST; dsDNA, one strand shown
T1 sequence: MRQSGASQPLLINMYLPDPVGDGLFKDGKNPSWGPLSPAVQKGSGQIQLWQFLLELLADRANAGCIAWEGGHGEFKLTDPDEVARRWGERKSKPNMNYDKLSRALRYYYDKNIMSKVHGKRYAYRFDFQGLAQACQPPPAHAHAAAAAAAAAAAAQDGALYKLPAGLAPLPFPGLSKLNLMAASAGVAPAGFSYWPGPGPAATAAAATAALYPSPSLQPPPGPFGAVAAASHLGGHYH
How it was run: (§1)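 Human transcription factors fused to GST were expressed in yeast, captured on glutathione beads, given DNA barcodes and pooled with a GST-only negative control. Pools were incubated with 200 nmole of a 16-mer random double-stranded DNA library in Tris/NaCl/DTT/glycerol buffer at room temperature for 30 min. They were then washed, crosslinked with 0.1% formaldehyde, proximity-ligated (BsaI/T4 ligase, 1 h, 37 °C), PCR-amplified and sequenced on an Illumina NextSeq500. Binding signal is each 6-mer's read frequency for a factor divided by its frequency for the GST control.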

ETV5 = ETV5 (Homo sapiens, UniProt P41161 1-510); settings: protein: recombinant; tags: N-terminal GST; dsDNA, one strand shown
Sequence of ETV5 (P41161 whole entry): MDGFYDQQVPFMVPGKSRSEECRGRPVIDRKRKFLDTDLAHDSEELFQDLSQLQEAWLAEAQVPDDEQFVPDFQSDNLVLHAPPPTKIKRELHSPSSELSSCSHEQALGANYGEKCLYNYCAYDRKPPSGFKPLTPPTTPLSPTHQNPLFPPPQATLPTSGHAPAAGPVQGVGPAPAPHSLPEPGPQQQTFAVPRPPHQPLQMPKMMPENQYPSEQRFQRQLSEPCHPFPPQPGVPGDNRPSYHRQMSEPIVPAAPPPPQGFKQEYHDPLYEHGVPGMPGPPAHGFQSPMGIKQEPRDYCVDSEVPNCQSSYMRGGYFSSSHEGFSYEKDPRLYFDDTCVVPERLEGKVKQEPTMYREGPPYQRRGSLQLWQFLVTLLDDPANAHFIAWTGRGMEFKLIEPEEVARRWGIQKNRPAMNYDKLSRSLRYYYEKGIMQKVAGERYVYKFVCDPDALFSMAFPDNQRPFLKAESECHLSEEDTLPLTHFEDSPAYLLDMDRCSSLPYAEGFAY
How it was run: as §1

HSF1 = HSF1 (Homo sapiens, UniProt Q00613 1-529); settings: protein: recombinant; tags: N-terminal GST; chain copies: 3; dsDNA, one strand shown
Sequence of HSF1 (Q00613 whole entry): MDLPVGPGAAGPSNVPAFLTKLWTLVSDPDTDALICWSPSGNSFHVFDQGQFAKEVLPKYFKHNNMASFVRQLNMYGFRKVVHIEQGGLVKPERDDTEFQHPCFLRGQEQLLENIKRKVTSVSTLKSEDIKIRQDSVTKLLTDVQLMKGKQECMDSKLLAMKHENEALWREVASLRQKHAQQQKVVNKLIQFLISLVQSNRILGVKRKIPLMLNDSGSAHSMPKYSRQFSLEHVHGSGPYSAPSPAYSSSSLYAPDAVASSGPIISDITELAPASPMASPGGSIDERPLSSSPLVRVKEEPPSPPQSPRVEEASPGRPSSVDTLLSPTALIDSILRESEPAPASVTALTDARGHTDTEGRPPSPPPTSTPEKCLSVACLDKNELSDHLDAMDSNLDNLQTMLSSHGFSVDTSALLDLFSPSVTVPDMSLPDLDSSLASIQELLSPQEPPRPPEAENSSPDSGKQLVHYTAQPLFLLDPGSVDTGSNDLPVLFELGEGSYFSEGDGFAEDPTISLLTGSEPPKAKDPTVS
How it was run: as §1

SPIC = target: T2, SPIC (Homo sapiens, UniProt Q8N5J4 1-248); settings: protein: recombinant; tags: N-terminal GST; dsDNA, one strand shown
T2 sequence: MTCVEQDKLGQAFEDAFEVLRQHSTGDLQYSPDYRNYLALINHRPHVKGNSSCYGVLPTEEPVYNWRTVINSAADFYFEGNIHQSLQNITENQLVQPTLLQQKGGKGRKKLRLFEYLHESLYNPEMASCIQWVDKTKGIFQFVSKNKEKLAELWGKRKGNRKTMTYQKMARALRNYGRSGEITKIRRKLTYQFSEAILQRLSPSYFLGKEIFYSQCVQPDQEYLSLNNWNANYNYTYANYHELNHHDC
How it was run: as §1

ELF4 = ELF4 (Homo sapiens, UniProt Q99607 1-663); settings: protein: recombinant; tags: N-terminal GST; dsDNA, one strand shown
Sequence of ELF4 (Q99607 whole entry): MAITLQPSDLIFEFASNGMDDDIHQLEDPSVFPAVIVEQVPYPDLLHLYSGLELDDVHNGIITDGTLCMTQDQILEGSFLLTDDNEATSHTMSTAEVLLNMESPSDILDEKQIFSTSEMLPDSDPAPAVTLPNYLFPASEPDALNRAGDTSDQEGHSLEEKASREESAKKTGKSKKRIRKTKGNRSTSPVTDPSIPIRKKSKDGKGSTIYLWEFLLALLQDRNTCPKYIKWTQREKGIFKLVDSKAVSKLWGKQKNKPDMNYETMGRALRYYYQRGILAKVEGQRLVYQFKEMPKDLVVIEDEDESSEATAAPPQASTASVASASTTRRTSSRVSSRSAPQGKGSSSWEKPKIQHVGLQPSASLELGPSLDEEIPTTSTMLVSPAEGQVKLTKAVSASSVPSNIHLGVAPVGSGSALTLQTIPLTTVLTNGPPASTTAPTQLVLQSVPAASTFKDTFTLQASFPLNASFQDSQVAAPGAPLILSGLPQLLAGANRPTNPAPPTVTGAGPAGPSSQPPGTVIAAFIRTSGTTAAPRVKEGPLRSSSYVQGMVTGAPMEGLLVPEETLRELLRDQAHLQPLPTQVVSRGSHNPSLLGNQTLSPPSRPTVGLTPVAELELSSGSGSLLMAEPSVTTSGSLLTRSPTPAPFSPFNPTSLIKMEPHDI
How it was run: as §1

ELK4 = target: T3, ELK4 (Homo sapiens, UniProt P28324-2 1-405); settings: protein: recombinant; tags: N-terminal GST; dsDNA, one strand shown
T3 sequence: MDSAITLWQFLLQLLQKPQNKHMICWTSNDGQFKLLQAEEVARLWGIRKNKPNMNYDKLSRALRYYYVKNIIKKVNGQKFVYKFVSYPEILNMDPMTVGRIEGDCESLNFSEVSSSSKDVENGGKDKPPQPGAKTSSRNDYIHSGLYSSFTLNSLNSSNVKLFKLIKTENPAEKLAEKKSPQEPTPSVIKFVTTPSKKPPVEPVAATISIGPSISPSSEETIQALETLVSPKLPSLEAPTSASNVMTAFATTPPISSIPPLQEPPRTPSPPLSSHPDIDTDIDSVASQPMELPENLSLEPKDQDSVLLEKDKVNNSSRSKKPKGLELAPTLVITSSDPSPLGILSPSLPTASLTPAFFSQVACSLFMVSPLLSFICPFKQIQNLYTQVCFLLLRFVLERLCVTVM
How it was run: as §1

ETV2 = target: T4, ETV2 (Homo sapiens, UniProt O00321 1-342); settings: protein: recombinant; tags: N-terminal GST; dsDNA, one strand shown
T4 sequence: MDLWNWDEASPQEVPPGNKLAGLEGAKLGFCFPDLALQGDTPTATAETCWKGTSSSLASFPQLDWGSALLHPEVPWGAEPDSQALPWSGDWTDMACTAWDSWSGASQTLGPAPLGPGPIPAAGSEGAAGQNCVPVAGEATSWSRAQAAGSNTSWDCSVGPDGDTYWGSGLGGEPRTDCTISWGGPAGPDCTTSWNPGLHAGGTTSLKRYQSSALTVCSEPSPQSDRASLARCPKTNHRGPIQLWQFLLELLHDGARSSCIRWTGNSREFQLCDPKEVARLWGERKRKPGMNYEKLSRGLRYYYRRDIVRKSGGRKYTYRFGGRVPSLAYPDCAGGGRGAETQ
How it was run: as §1

ELF3 = target: T5, ELF3 (Homo sapiens, UniProt P78545 1-371); settings: protein: recombinant; tags: N-terminal GST; dsDNA, one strand shown
T5 sequence: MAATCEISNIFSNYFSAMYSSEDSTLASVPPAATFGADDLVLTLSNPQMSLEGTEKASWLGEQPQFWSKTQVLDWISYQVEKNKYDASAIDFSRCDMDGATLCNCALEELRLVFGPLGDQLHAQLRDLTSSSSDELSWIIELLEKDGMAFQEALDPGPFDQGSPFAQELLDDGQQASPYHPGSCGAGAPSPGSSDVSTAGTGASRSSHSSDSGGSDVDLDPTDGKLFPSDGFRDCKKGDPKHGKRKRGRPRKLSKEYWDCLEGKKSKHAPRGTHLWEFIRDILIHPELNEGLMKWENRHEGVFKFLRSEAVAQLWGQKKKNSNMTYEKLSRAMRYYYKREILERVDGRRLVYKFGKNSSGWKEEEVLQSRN
How it was run: as §1

CRX = CRX (Homo sapiens, UniProt O43186 1-299); settings: protein: recombinant; tags: N-terminal GST; dsDNA, one strand shown
Sequence of CRX (O43186 whole entry): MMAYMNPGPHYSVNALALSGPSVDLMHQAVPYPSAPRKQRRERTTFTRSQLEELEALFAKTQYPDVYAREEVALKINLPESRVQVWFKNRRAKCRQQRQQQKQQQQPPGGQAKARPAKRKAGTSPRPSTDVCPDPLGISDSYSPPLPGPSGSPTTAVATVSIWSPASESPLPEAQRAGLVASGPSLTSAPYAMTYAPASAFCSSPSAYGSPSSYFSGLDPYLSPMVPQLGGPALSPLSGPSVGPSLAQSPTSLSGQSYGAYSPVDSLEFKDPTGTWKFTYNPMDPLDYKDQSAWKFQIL
How it was run: as §1

ETV1 = ETV1 (Homo sapiens, UniProt P50549 1-477); settings: protein: recombinant; tags: N-terminal GST; dsDNA, one strand shown
Sequence of ETV1 (P50549 whole entry): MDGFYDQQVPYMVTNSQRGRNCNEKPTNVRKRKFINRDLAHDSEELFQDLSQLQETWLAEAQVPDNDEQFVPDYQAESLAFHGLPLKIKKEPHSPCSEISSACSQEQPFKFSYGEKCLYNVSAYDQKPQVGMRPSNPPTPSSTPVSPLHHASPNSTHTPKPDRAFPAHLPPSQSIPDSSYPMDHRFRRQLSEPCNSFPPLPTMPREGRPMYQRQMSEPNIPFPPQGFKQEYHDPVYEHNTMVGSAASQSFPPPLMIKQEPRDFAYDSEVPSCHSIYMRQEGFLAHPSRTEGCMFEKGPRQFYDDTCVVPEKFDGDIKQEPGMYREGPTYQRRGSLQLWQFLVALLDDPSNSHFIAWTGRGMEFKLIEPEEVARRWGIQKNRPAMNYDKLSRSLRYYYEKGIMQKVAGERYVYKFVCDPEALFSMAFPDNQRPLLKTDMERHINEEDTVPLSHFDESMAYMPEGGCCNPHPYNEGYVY
How it was run: as §1

ERF = target: T6, ERF (Homo sapiens, UniProt P50548 1-548); settings: protein: recombinant; tags: N-terminal GST; dsDNA, one strand shown
T6 sequence: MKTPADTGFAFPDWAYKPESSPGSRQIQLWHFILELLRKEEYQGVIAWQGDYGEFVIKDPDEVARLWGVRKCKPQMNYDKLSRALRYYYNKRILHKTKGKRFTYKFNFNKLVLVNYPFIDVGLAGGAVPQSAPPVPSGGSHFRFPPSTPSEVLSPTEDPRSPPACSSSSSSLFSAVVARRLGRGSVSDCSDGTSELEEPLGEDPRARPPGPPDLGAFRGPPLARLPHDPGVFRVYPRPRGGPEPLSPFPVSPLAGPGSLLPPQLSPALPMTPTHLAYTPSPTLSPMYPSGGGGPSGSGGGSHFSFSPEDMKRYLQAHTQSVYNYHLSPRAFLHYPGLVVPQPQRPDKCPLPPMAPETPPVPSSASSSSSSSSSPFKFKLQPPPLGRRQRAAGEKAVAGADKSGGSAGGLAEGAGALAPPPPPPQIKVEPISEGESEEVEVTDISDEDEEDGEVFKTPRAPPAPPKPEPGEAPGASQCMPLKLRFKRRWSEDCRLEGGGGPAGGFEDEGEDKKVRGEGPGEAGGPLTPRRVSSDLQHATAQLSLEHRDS
How it was run: as §1

ETV3L = target: T7, ETV3L (Homo sapiens, UniProt Q6ZN32 1-361); settings: protein: recombinant; tags: N-terminal GST; dsDNA, one strand shown
T7 sequence: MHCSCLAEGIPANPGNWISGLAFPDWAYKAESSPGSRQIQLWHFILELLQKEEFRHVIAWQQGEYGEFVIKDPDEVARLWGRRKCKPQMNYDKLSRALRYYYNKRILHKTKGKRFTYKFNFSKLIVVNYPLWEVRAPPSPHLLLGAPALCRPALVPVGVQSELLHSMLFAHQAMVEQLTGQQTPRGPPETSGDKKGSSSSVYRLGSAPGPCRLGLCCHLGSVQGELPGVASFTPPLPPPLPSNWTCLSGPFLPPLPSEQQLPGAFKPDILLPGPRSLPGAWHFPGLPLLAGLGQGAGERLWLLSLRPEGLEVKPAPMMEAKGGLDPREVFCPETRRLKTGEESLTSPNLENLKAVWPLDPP
How it was run: as §1

ETS2 = target: T8, ETS2 (Homo sapiens, UniProt P15036 1-469); settings: protein: recombinant; tags: N-terminal GST; dsDNA, one strand shown
T8 sequence: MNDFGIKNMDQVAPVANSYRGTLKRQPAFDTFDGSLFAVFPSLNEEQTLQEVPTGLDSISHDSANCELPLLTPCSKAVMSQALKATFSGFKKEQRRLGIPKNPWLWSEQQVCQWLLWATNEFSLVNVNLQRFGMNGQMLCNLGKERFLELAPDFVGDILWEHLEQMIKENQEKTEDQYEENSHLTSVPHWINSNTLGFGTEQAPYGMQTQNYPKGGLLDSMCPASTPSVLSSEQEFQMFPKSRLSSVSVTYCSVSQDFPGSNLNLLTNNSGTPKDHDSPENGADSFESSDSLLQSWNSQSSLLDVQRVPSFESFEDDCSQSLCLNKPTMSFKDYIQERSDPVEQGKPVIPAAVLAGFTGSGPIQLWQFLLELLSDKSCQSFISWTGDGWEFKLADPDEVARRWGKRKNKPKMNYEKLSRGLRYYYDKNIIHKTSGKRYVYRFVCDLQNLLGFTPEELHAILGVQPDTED
How it was run: as §1

SPDEF = target: T9, SPDEF (Homo sapiens, UniProt O95238 1-335); settings: protein: recombinant; tags: N-terminal GST; dsDNA, one strand shown
T9 sequence: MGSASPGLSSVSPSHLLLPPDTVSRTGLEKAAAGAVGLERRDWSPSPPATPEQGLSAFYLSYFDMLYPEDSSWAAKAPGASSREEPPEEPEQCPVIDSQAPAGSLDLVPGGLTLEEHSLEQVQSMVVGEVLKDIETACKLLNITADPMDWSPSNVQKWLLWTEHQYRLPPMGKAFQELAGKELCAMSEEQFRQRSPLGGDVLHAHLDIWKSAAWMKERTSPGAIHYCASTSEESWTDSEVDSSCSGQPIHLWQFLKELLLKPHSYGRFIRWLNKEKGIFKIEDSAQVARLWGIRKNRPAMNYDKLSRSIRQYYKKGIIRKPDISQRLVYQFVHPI
How it was run: as §1

ETV7 = target: T10, ETV7 (Homo sapiens, UniProt Q9Y603 1-341); settings: protein: recombinant; tags: N-terminal GST; dsDNA, one strand shown
T10 sequence: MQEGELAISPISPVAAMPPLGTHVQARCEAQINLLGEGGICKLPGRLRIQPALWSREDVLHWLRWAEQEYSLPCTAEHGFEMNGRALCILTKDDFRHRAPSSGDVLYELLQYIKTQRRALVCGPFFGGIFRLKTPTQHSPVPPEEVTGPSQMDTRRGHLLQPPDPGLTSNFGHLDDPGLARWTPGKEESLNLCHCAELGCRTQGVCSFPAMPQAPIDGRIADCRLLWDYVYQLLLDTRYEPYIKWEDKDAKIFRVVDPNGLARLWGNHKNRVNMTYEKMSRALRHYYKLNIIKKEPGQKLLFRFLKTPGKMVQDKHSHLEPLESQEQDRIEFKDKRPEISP
How it was run: as §1

ELF5 = target: T11, ELF5 (Homo sapiens, UniProt Q9UKW6-2 1-255); settings: protein: recombinant; tags: N-terminal GST; dsDNA, one strand shown
T11 sequence: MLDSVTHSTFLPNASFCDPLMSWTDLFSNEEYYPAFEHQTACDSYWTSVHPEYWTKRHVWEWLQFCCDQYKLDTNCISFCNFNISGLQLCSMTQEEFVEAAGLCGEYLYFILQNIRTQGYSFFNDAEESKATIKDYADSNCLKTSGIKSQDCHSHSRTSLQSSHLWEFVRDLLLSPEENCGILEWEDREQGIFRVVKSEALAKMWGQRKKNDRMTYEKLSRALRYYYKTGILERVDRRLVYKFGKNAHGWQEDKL
How it was run: as §1

ETV3 = target: T12, ETV3 (Homo sapiens, UniProt P41162-2 1-143); settings: protein: recombinant; tags: N-terminal GST; dsDNA, one strand shown
T12 sequence: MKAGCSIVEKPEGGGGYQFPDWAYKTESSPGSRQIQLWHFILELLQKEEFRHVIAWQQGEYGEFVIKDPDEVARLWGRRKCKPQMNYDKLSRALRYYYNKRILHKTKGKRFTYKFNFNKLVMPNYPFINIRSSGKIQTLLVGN
How it was run: as §1

ETV6 = ETV6 (Homo sapiens, UniProt P41212 1-452); settings: protein: recombinant; tags: N-terminal GST; dsDNA, one strand shown
Sequence of ETV6 (P41212 whole entry): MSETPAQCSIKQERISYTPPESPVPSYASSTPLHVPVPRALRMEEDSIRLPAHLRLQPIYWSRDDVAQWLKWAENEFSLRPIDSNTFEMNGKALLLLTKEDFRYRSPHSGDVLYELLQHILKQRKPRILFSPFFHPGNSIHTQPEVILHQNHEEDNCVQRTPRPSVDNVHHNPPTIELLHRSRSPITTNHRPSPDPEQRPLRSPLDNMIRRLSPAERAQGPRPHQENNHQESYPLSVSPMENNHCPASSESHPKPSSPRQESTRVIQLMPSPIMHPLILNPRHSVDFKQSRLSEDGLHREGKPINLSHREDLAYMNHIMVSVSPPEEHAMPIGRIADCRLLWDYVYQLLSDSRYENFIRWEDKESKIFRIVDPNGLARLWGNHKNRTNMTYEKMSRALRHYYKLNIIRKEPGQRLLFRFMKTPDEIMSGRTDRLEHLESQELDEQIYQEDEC
How it was run: as §1

## CTAGTT
FEV
  binding signal: 1.23 fold enrichment (6-mer frequency, TF over GST control)
ETV5
  binding signal: 1.31 fold enrichment (6-mer frequency, TF over GST control)
HSF1
  binding signal: 1.51 fold enrichment (6-mer frequency, TF over GST control)
SPIC
  binding signal: 1.47 fold enrichment (6-mer frequency, TF over GST control)
ELF4
  binding signal: 1.35 fold enrichment (6-mer frequency, TF over GST control)
ELK4
  binding signal: 1.54 fold enrichment (6-mer frequency, TF over GST control)
ETV2
  binding signal: 1.32 fold enrichment (6-mer frequency, TF over GST control)
ELF3
  binding signal: 1.38 fold enrichment (6-mer frequency, TF over GST control)
CRX
  binding signal: 1.16 fold enrichment (6-mer frequency, TF over GST control)
ETV1
  binding signal: 1.35 fold enrichment (6-mer frequency, TF over GST control)
ERF
  binding signal: 1.34 fold enrichment (6-mer frequency, TF over GST control)
ETV3L
  binding signal: 1.23 fold enrichment (6-mer frequency, TF over GST control)
ETS2
  binding signal: 1.38 fold enrichment (6-mer frequency, TF over GST control)
SPDEF
  binding signal: 1.29 fold enrichment (6-mer frequency, TF over GST control)
ETV7
  binding signal: 1.28 fold enrichment (6-mer frequency, TF over GST control)
ELF5
  binding signal: 1.22 fold enrichment (6-mer frequency, TF over GST control)
ETV3
  binding signal: 1.19 fold enrichment (6-mer frequency, TF over GST control)
ETV6
  binding signal: 1.3 fold enrichment (6-mer frequency, TF over GST control)

From publication PMC7862700, “An all-to-all approach to the identification of sequence-specific readers for epigenetic DNA modifications on cytosine”
